# Measured values from PubChem BioAssay (NCATS).
# Where “and” joins values, the source holds several entries; their conditions need not be identical. Equal values may be shown once. Unmarked numbers belong to inactive results. Results filed as inconclusive are left out. Calls of active or inactive are those of the source. Unless noted, calls come from the whole dose curve; as a rule, active = well fitted curve in either direction with a large enough effect (not every such curve was filed as active); inconclusive = small, poorly fitted or top-dose-only effect, or another doubt; inactive = flat fitted curve, though single readings scatter.
# Legend:
# [1] = AP1 Signaling Pathway (AID 357); conditions: ME-180 AP-1-bla reporter, EGF-induced, beta-lactamase ratio, 5 h;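 note: ME-180 reporter cells stimulated with EGF at its EC50 level; % is set by controls: 0 for no effect and ±100 for the full control effect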
# Outline: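 Modulation of EGF-driven AP-1 transcription was assessed with a beta-lactamase reporter in ME-180 cells. Compound and EC50 EGF were co-incubated 5 hours at 37 °C before 2.5-hour CCF4 loading at room temperature and dual-emission reading.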
# [2] = biological target: Cytochrome P450 1A2 (Homo sapiens) (UniProt P05177); test: p450-cyp1a2 (AID 410; calls by dose curve; note: potency is the fitted concentration of half-maximal effect;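 for activity change, negative = inhibition: -100% = full effect of reference inhibitor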); conditions: recombinant CYP1A2, luciferin-ME demethylation, luminescence; series mostly up to 57 µM
# Outline: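 Read-out is luminescence from luciferin produced by CYP1A2 demethylation of Luciferin-ME (100uM, at Km). Detection reagent stopped the 60 min NADPH-dependent reaction; signals were normalized to 57 uM furafylline.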
# [3] = biological target: Glucocorticoid receptor (Homo sapiens) (UniProt P04150); test: GR-GFP Redistribution (AID 450;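 active = compounds whose dose series gives a full or clear partial fitted curve of increased nuclear translocation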; note: potency is the fitted concentration of half-maximal effect); conditions: U2OS GR-GFP nuclear translocation, laser cytometry, 2 h
# [4] = biological target: Mitogen-activated protein kinase 10 (Mus musculus) (UniProt Q61831); test: JNK3 AlphaScreen Assay (AID 530); conditions: JNK3 lysate, c-Jun phosphorylation; series mostly up to 57.1 µM;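 note: kinase came from lysate of stimulated human HepG2 cells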; note: potency is the fitted concentration of half-maximal effect;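 for activity change, negative = inhibition: signal reports phosphorylation of biotinylated GST-cJun 1-79 at Ser73 with 10 µM ATP; % is set by controls: 0 for no effect and ±100 for the full control effect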
# Outline: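 Biotinylated GST-cJun(1-79) served as substrate for JNK3 in HepG2 lysates stimulated with IL-1beta and TNF-alpha. ATP was 10 uM final, pH 7.6. Ser73 phosphorylation was quantified by AlphaScreen (680 nm excitation).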
# [5] = Cell Viability - BJ (AID 421; calls by dose curve;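 note: potency is the fitted concentration of half-maximal effect; cells exposed to compound for 40 hours at 37 °C before readout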); conditions: BJ fibroblast viability, qHTS
# Outline: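 Quantitative HTS: ATP depletion in BJ cells after 40 hr compound exposure in complete culture medium, detected with CellTiter-Glo; AC50 from standard Hill fits.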
# [6] = Cell Viability - Jurkat (AID 426;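 active = dose-dependent loss of cell ATP signal giving a full or clear fitted curve, ranked by lower potency value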;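 note: potency is the fitted concentration of half-maximal effect; cells exposed to compound for 40 hours at 37 °C before ATP read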); conditions: qHTS
# Outline: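 Cytotoxicity was scored as loss of cellular ATP, measured by luciferase-based luminescence, in Jurkat clone E6-1 cells after 40 h compound treatment; tamoxifen and doxorubicin served as positive controls.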
# [7] = Cell Viability - Hek293 (AID 427;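 active = compounds whose dose-response curve shows a full or clear partial loss of cell viability, called from curve shape rather than a numeric limit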;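 note: potency is the fitted concentration of half-maximal effect; cells exposed to compound for 40 hours at 37 °C before reading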); conditions: qHTS
# Outline: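 AC50 values derive from Hill-modelled concentration-response of ATP-based luminescence, normalized between DMSO-only and 100 uM tamoxifen controls. Cells were exposed in complete culture medium for 40 hr at 37 °C before detection.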
# [8] = Cell Viability - HepG2 (AID 433; calls by dose curve;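 note: potency is the fitted concentration of half-maximal effect; potency for ATP loss meaning cytotoxicity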); conditions: qHTS
# Outline: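 Read-out is luciferase-based quantitation of cellular ATP as a measure of viable HepG2 cells after 40 h treatment at 37 °C. Signal decrease is scaled between DMSO-only and 100 uM tamoxifen controls, with AC50 fitted by the Hill equation.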
# [9] = Cell Viability - MRC5 (AID 434; calls by dose curve;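 note: potency is the fitted concentration of half-maximal effect; cells exposed to compound for 40 hours at 37 °C; potency reflects cytotoxicity seen as loss of intracellular ATP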); conditions: MRC5 lung fibroblast viability, qHTS
# Outline: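 Decrease in intracellular ATP, quantified by luciferase light output, reflects compound toxicity toward MRC5 cells exposed for 40 hr in complete culture medium. Concentration-response curves, scaled between DMSO and 100 uM tamoxifen, gave AC50 values.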
# [10] = Cell Viability - SK-N-SH (AID 435; calls by dose curve;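 note: potency is the fitted concentration of half-maximal effect; compound exposure lasted 40 h at 37 °C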); conditions: SK-N-SH neuroblastoma cell viability qHTS
# Outline: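 Luminescent ATP signal served as the viability read-out after 40 hours of compound treatment of human neuroblastoma SK-N-SH cells. Concentration-response data, scaled between DMSO and 100 uM tamoxifen, gave AC50 values by standard Hill modeling.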
# [11] = NFAT Signaling Pathway (AID 444); conditions: Jurkat NFAT-bla M1, carbachol, beta-lactamase ratio, 5 h; at 38 µM (top of the series) unless noted;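 note: carbachol stimulus at about its EC50 of 1 µM final; % is set by controls: 0 for no effect and ±100 for the full control effect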
# Outline: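 Jurkat cells carrying an NFAT-driven β-lactamase reporter and co-transfected muscarinic M1 receptor were treated with compound plus carbachol (1 uM final, an EC50 level) for 5 h at 37 °C. CCF4 loading followed for 1 h at RT; 460/530 nm ratio gave %activity.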
# [12] = Stat Signaling Pathway (AID 446); conditions: ME-180 (cervical carcinoma) SIE beta-lactamase reporter, IL-6 stimulated, 5 h;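 note: ME-180 cervical cancer cells given 40 pM IL-6 alongside compound; SIE-controlled beta-lactamase reporter measured as 460/530 nm FRET emission ratio; % is set by controls: 0 for no effect and ±100 for the full control effect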
# Outline: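 Overnight-plated ME-180 cells bearing a STAT Inducible Element beta-lactamase reporter; 5 h co-exposure to compound and 40 pM IL-6; values normalized to 300 pM IL-6 and 125 nM JAK inhibitor controls.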
# [13] = Cell Viability - N2a (AID 540; active = well fitted curve in the direction sought with a large enough effect; an effect the other way counts as inactive or inconclusive;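 note: cells exposed to compound for 40 h at 37 °C; plate controls were DMSO alone for no effect and tamoxifen control for full effect; nearly all actives have a fitted effect of over 45% in size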); conditions: N2a mouse neuroblastoma cell viability; activity change, negative = cytotoxicity: at 92.2 µM (top of the series)
# Outline: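 In this qHTS cytotoxicity screen, ATP-dependent luciferase luminescence reports viable N2a cells after a 40 hr compound exposure in complete culture medium. Potencies are AC50 values from standard Hill equation fits.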
# [14] = Cell Viability - NIH 3T3 (AID 541; active = well fitted curve in the direction sought with a large enough effect; an effect the other way counts as inactive or inconclusive;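 note: plate controls were DMSO alone for no effect and tamoxifen positive control for full effect; nearly all actives have a fitted effect of over 25% in size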); conditions: NIH 3T3 cell viability, qHTS; activity change, negative = cytotoxicity: at 92.2 µM (top of the series)
# Outline: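 In this cytotoxicity screen, acute toxicity is scored as an ATP drop measured by CellTiter-Glo in NIH 3T3 fibroblasts following a 40 hr, 37 °C incubation with compound.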
# [15] = Cell Viability - HUV-EC-C (AID 542; active = well fitted curve in the direction sought with a large enough effect; an effect the other way counts as inactive or inconclusive; note: % is set by controls: 0 for no effect and ±100 for the full control effect; nearly all actives have a fitted effect of over 35% in size); conditions: HUV-EC-C endothelial cell viability, qHTS; series mostly up to 92.2 µM
# Outline: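 Concentration-dependent ATP loss in HUV-EC-C cells is the measure. Exposure lasts 40 hr at 37 °C; luminescence follows CellTiter-Glo addition, and Hill fits give AC50.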
# [16] = Cell Viability - H-4-II-E (AID 543; active = well fitted curve in the direction sought with a large enough effect; an effect the other way counts as inactive or inconclusive; note: % is set by controls: 0 for no effect and ±100 for the full control effect; nearly all actives have a fitted effect of over 35% in size); conditions: H-4-II-E rat hepatoma viability; series mostly up to 92.2 µM
# Outline: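 AC50 from Hill-modelled qHTS concentration-response curves. H-4-II-E rat hepatoma cells in complete medium, 40 hr exposure at 37 °C, viability by CellTiter-Glo ATP luminescence.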
# [17] = Cell Viability - SH-SY5Y (AID 544; active = well fitted curve in the direction sought with a large enough effect; an effect the other way counts as inactive or inconclusive;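 note: 0% = DMSO alone and -100% = 100 µM tamoxifen; nearly all actives have a fitted effect of over 55% in size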); conditions: SH-SY5Y neuroblastoma cell viability; viability change, negative = cytotoxic: at 92.2 µM (top of the series)
# Outline: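 Quantitative HTS in SH-SY5Y neuroblastoma cells, 40 hr treatment at 37 °C, ATP content by luciferase luminescence; AC50 from Hill fits.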
# [18] = Cell Viability - Renal Proximal Tubule (AID 545; active = well fitted curve in the direction sought with a large enough effect; an effect the other way counts as inactive or inconclusive;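 note: 0% = DMSO only and -100% = 100 µM tamoxifen; nearly all actives have a fitted effect of over 40% in size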); conditions: renal proximal tubule cells viability, primary cells of rat origin; activity change, negative = cytotoxicity: at 91.7 µM (top of the series)
# Outline: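 Luminescent ATP signal (CellTiter-Glo) served as the viability read-out after 40 hr compound exposure of freshly isolated rat proximal tubule cells at 37 °C. Concentration-dependent ATP loss was fitted with the Hill equation to give AC50.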
# [19] = biological target: Glucocorticoid receptor (Homo sapiens) (UniProt P04150); test: GR-EFC Redistribution (AID 451; calls by dose curve; note: potency is the fitted concentration of half-maximal effect); conditions: CHO-K1 GR-EFC translocation, beta-gal luminescence, 2 h
# Outline: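 CHO-K1 cells stably expressing nuclear-localized β-gal enzyme acceptor and GR fused C-terminally to the enzyme donor fragment; ligand-driven nuclear translocation restores β-gal by complementation. Compounds titrated up to 46 uM final, 2 h at 37 °C; luminescence read.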
# Sequence of Glucocorticoid receptor (Homo sapiens) (P04150 whole entry, looked up, the tested form may be a part): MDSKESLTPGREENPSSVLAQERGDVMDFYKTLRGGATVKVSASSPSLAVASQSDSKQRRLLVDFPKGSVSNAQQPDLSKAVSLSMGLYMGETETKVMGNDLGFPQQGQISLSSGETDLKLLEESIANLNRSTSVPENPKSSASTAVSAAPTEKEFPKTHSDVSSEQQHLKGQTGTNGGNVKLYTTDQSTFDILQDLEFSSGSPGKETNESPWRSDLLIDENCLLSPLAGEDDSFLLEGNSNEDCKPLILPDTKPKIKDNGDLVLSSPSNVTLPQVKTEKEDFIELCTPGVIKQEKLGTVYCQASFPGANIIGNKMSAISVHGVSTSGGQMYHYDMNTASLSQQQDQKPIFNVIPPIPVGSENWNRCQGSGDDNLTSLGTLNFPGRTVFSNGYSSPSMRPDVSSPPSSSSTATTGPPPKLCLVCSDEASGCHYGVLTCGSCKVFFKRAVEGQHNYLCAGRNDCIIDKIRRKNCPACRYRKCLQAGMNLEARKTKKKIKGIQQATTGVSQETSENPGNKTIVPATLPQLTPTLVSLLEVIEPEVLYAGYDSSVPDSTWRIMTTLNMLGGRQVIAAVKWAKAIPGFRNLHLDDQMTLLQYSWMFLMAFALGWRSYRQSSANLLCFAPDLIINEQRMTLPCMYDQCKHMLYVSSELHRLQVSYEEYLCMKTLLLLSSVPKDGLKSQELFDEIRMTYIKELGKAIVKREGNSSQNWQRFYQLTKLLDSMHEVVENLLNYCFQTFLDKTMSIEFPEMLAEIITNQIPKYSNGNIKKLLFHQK
# Sequence of Cytochrome P450 1A2 (Homo sapiens) (P05177 whole entry, looked up): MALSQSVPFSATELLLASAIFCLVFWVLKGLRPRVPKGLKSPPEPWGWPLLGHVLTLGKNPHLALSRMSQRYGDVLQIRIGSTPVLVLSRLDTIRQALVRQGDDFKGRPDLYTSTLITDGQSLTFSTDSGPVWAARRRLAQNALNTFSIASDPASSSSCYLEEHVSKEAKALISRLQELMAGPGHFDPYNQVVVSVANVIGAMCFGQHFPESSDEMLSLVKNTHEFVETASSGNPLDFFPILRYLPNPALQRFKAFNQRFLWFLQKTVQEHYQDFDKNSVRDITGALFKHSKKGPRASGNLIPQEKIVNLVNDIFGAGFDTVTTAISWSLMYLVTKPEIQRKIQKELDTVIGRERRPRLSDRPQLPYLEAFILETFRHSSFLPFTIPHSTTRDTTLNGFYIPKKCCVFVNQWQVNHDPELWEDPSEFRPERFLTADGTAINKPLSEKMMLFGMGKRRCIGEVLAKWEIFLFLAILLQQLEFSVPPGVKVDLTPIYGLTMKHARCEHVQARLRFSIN
smiles,measurement,setting,value
COc1ccccc1CNCCCCCCNCCCCCCCCNCCCCCCNCc1ccccc1OC,"activity change, negative = inhibition",[1]; at 38 µM (top of the series),-8.92%
same,Potency,[2],inactive
same,Potency,[3],> 46 µM
same,Potency,[4],inactive
N=C(N)SCCc1ccc(CCSC(=N)N)cc1,"activity change, negative = inhibition",[1]; at 38 µM (top of the series),14.8%
same,Potency,[2],inactive
same,Potency,[3],> 46 µM
same,Potency,[4],inactive
CC1(C)S[C@@H]2[C@H](NC(=O)[C@H](N)c3ccccc3)C(=O)N2[C@H]1C(=O)O,"activity change, negative = inhibition",[1]; at 17.2 µM (top of the series),6.1%
same,Potency,[5],> 92 µM
same,Potency,[6],> 92 µM
same,Potency,[7],> 92 µM
same,Potency,[8],> 92 µM
same,Potency,[9],> 92 µM
same,Potency,[10],> 92 µM
same,"activity change, negative = inhibition",[11],3.92% [at 17.2 µM]
same,"activity, negative = inhibition",[12]; at 17.2 µM (top of the series),1.21%
same,Potency,[4],inactive
same,Potency,[13],inactive
same,Potency,[14],inactive
same,Potency,[15],inactive
same,Potency,[16],inactive
same,Potency,[17],inactive
same,"activity change, negative = cytotoxicity",[18],-5.39%
CN=c1nc(-c2ccccc2)n(-c2ccccc2)s1,"activity change, negative = inhibition",[1]; at 38 µM (top of the series),20.8%
same,Potency,[2],5.01 µM (active)
same,"activity, negative = inhibition",[12]; at 38 µM (top of the series),8.46%
same,Potency,[3],> 46 µM
same,Potency,[19],> 46 µM
same,Potency,[4],inactive
C[N+](C)(CCCCCC[N+](C)(C)CCCN1C(=O)c2cccc3cccc(c23)C1=O)CCCN1C(=O)c2cccc3cccc(c23)C1=O,"activity change, negative = inhibition",[1]; at 38 µM (top of the series),14%
same,Potency,[2],inactive
same,"activity, negative = inhibition",[12]; at 38 µM (top of the series),0.109%
same,Potency,[3],> 46 µM
same,Potency,[19],> 46 µM
same,Potency,[4],inactive
Nc1ccc(C(=O)O)c(O)c1,"activity change, negative = inhibition",[1]; at 17.2 µM (top of the series),2.89% and -3.6%
same,"activity change, negative = inhibition",[11],10.1% [at 17.2 µM] and -5.83% [at 17.2 µM]
same,"activity, negative = inhibition",[12]; at 17.2 µM (top of the series),7.35% and -0.89%
same,Potency,[3],> 20.6 µM
N#C/C(=C\c1ccc(O)c(O)c1)C(=O)NCCCc1ccccc1,"activity change, negative = inhibition",[1]; at 17.2 µM (top of the series),-12.8%
same,Potency,[2],12.6 µM (active)
same,"activity, negative = inhibition",[12]; at 17.2 µM (top of the series),-22.9%
same,"activity, negative = inhibition",[12]; at 38 µM (top of the series),-10.2%
same,Potency,[3],> 46 µM and > 20.6 µM
same,Potency,[4],10 µM (active)
NC[C@@H]1O[C@H](C23CC4CC(CC(C4)C2)C3)Cc2c1ccc(O)c2O,"activity change, negative = inhibition",[1]; at 38 µM (top of the series),-6.97%
same,Potency,[2],inactive
same,"activity, negative = inhibition",[12]; at 38 µM (top of the series),0.327%
same,Potency,[3],> 46 µM
same,Potency,[4],inactive
NC(N)=NC(=O)c1nc(Cl)c(N2CCCCCC2)nc1N,"activity change, negative = inhibition",[1]; at 38 µM (top of the series),21.5%
same,Potency,[2],1 µM (active)
same,"activity, negative = inhibition",[12]; at 38 µM (top of the series),1%
same,Potency,[3],> 46 µM
same,Potency,[19],> 46 µM
same,Potency,[4],inactive
O=c1[nH]c2cc(C(F)(F)F)ccc2n1-c1cc(C(F)(F)F)ccc1O,"activity change, negative = inhibition",[1]; at 38 µM (top of the series),-14.9%
same,"activity change, negative = inhibition",[11],7.55%
same,Potency,[3],> 46 µM
same,Potency,[19],> 46 µM
